Assay results as given in publication PMC7862700, “An all-to-all approach to the identification of sequence-specific readers for epigenetic DNA modifications on cytosine”.

How the values were obtained:
Assay in all cases: DAPPL (digital affinity profiling via proximity ligation, sequencing); 10 mM Tris-HCl pH 7.5, 50 mM NaCl, 1 mM DTT, 4% glycerol, room temperature, 30 min; GST-TFs on glutathione beads, 16-mer random dsDNA library, 0.1% formaldehyde crosslink after washing; high values mean tight binding
FEV = target: T1, FEV (Homo sapiens, UniProt Q99581 1-238); conditions: protein: recombinant; tags: N-terminal GST; dsDNA, one strand shown
T1 sequence: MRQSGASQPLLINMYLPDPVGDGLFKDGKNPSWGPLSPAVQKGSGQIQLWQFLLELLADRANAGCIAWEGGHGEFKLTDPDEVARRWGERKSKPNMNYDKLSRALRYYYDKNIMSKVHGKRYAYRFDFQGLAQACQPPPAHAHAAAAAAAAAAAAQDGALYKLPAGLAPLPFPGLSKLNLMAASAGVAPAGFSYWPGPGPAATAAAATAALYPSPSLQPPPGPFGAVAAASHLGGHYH
Outline: (§1)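 Binding signal is defined as a hexamer's read frequency for one factor over its frequency for the tag-only sample. To obtain reads, GST-fused human transcription factors were expressed in yeast, captured on glutathione beads, barcoded with DNA and pooled with that sample. Pools met 200 nmole of a 16-mer random double-stranded DNA library in Tris/NaCl/DTT/glycerol buffer for 30 min at room temperature before washing, 0.1% formaldehyde crosslinking, proximity ligation (BsaI/T4 ligase, 1 h, 37 °C), PCR and Illumina NextSeq500 sequencing.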

ETV5 = ETV5 (Homo sapiens, UniProt P41161 1-510); conditions: protein: recombinant; tags: N-terminal GST; dsDNA, one strand shown
Chain of ETV5 (P41161 whole entry): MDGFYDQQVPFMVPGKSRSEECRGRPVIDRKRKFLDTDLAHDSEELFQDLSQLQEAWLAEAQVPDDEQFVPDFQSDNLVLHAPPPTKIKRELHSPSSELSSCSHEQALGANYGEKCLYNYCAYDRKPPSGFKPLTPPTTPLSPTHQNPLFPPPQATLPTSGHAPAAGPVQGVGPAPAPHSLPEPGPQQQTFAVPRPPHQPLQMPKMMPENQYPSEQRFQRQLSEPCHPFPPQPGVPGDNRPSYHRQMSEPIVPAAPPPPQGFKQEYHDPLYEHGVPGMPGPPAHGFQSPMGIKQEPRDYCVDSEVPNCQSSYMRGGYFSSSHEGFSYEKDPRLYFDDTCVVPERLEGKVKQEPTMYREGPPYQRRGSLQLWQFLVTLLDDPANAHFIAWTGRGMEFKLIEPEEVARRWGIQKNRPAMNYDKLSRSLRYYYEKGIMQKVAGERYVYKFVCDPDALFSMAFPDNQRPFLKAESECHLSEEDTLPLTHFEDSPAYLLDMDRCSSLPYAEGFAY
Outline: as §1

HSF1 = HSF1 (Homo sapiens, UniProt Q00613 1-529); conditions: protein: recombinant; tags: N-terminal GST; chain copies: 3; dsDNA, one strand shown
Chain of HSF1 (Q00613 whole entry): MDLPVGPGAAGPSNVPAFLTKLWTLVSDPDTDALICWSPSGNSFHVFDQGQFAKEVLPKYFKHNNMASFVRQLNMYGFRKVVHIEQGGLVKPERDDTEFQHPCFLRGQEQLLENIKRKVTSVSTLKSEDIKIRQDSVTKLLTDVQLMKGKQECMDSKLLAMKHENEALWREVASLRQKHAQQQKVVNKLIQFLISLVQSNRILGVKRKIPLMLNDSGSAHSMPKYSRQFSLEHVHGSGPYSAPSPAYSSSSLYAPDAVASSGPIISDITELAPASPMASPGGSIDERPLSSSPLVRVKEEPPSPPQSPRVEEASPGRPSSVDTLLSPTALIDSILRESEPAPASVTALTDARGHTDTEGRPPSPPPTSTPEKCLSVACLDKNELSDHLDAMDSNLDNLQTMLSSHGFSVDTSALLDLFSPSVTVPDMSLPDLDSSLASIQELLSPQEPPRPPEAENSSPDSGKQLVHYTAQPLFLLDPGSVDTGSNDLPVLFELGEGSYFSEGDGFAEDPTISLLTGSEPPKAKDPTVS
Outline: as §1

SPIC = target: T2, SPIC (Homo sapiens, UniProt Q8N5J4 1-248); conditions: protein: recombinant; tags: N-terminal GST; dsDNA, one strand shown
T2 sequence: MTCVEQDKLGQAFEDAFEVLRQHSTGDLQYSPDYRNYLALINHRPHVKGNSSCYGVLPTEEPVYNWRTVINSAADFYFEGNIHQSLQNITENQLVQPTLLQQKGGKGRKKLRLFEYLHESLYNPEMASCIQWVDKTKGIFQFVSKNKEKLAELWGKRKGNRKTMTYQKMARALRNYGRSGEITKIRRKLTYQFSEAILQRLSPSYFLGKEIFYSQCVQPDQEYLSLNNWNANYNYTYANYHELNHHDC
Outline: as §1

ELF4 = ELF4 (Homo sapiens, UniProt Q99607 1-663); conditions: protein: recombinant; tags: N-terminal GST; dsDNA, one strand shown
Chain of ELF4 (Q99607 whole entry): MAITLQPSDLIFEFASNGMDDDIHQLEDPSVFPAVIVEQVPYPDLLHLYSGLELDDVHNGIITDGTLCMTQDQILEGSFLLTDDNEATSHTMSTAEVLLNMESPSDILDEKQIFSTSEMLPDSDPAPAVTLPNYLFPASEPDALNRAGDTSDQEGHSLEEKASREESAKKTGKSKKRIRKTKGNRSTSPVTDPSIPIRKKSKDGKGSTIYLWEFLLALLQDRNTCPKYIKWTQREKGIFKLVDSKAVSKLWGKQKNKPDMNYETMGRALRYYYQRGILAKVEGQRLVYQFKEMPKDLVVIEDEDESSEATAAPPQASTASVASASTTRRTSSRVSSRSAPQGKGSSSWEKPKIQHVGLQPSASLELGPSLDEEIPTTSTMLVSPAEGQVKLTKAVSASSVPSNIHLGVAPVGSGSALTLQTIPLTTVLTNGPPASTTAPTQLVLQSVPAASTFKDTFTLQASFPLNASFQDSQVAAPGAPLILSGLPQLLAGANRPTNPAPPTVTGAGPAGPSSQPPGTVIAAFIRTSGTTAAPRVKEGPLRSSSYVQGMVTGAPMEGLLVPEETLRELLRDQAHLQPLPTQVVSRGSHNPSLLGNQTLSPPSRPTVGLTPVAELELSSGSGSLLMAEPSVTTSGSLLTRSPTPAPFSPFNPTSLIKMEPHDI
Outline: as §1

ELK4 = target: T3, ELK4 (Homo sapiens, UniProt P28324-2 1-405); conditions: protein: recombinant; tags: N-terminal GST; dsDNA, one strand shown
T3 sequence: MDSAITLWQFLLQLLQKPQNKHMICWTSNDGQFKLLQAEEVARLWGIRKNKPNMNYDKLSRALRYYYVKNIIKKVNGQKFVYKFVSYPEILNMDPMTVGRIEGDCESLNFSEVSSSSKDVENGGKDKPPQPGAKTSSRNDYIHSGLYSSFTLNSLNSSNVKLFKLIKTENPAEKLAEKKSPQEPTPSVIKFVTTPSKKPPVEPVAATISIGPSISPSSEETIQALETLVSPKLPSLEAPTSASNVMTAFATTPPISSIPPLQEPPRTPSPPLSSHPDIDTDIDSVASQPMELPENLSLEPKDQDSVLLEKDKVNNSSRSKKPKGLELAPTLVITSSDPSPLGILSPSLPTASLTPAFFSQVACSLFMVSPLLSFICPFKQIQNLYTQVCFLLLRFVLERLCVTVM
Outline: as §1

ETV2 = target: T4, ETV2 (Homo sapiens, UniProt O00321 1-342); conditions: protein: recombinant; tags: N-terminal GST; dsDNA, one strand shown
T4 sequence: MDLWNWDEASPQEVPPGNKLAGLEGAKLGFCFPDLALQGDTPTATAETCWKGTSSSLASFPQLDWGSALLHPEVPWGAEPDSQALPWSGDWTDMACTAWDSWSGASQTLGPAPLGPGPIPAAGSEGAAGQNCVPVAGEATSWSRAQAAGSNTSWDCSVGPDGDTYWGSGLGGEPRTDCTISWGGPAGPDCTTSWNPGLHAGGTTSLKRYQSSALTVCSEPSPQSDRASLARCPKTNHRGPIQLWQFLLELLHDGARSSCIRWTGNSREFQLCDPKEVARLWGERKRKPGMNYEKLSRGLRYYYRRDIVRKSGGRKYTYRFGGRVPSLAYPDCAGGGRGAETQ
Outline: as §1

ELF3 = target: T5, ELF3 (Homo sapiens, UniProt P78545 1-371); conditions: protein: recombinant; tags: N-terminal GST; dsDNA, one strand shown
T5 sequence: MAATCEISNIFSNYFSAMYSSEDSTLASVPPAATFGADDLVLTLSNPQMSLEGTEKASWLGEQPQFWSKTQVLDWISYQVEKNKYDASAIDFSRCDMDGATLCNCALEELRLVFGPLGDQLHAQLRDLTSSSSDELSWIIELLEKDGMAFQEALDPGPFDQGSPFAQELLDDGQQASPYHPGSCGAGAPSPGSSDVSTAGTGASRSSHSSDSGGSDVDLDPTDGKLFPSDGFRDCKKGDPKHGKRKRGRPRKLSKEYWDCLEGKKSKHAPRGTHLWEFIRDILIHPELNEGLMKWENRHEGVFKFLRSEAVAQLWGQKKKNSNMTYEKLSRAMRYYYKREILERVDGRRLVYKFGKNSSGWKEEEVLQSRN
Outline: as §1

CRX = CRX (Homo sapiens, UniProt O43186 1-299); conditions: protein: recombinant; tags: N-terminal GST; dsDNA, one strand shown
Chain of CRX (O43186 whole entry): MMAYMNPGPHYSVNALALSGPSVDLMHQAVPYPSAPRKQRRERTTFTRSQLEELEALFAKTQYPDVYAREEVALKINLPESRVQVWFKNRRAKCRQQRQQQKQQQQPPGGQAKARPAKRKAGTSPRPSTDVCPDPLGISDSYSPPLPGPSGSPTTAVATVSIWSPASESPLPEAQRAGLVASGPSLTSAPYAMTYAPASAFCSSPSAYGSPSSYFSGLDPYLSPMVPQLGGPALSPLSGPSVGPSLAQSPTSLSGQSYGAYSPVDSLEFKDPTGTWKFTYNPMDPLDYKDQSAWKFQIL
Outline: as §1

ETV1 = ETV1 (Homo sapiens, UniProt P50549 1-477); conditions: protein: recombinant; tags: N-terminal GST; dsDNA, one strand shown
Chain of ETV1 (P50549 whole entry): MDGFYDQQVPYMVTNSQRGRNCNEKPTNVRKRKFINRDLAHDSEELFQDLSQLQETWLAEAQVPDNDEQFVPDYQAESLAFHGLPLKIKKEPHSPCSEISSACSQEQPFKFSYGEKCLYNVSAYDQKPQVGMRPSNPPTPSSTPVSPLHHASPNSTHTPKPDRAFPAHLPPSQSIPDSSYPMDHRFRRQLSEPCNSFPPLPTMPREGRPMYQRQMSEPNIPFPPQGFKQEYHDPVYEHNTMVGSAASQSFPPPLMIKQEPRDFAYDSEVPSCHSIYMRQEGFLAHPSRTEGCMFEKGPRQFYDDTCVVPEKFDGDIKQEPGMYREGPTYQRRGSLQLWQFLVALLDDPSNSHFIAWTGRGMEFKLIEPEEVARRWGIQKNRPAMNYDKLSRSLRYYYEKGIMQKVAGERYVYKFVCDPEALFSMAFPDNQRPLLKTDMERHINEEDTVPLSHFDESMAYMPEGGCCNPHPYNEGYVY
Outline: as §1

ERF = target: T6, ERF (Homo sapiens, UniProt P50548 1-548); conditions: protein: recombinant; tags: N-terminal GST; dsDNA, one strand shown
T6 sequence: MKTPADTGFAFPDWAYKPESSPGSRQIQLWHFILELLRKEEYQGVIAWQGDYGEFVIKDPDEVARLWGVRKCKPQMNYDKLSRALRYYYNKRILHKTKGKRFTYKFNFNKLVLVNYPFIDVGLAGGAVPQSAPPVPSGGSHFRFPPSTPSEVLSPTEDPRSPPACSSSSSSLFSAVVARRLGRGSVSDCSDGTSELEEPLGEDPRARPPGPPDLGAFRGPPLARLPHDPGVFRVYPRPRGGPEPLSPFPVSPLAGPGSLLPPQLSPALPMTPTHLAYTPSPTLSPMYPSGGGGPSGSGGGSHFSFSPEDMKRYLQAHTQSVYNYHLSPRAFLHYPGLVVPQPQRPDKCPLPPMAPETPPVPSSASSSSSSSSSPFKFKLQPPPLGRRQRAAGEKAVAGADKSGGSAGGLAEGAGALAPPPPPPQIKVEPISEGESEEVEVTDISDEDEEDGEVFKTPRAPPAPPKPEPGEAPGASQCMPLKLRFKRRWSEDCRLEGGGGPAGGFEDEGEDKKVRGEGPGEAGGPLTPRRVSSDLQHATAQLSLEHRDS
Outline: as §1

ETV3L = target: T7, ETV3L (Homo sapiens, UniProt Q6ZN32 1-361); conditions: protein: recombinant; tags: N-terminal GST; dsDNA, one strand shown
T7 sequence: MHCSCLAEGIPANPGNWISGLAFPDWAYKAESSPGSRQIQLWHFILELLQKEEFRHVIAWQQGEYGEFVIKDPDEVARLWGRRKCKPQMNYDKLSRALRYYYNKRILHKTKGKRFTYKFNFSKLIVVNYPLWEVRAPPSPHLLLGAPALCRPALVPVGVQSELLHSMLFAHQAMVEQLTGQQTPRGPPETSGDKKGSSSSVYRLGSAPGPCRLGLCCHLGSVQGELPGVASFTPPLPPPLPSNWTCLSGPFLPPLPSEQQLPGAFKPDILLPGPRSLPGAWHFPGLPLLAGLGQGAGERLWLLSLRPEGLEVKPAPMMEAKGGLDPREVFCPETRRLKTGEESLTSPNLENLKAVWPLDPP
Outline: as §1

ETS2 = target: T8, ETS2 (Homo sapiens, UniProt P15036 1-469); conditions: protein: recombinant; tags: N-terminal GST; dsDNA, one strand shown
T8 sequence: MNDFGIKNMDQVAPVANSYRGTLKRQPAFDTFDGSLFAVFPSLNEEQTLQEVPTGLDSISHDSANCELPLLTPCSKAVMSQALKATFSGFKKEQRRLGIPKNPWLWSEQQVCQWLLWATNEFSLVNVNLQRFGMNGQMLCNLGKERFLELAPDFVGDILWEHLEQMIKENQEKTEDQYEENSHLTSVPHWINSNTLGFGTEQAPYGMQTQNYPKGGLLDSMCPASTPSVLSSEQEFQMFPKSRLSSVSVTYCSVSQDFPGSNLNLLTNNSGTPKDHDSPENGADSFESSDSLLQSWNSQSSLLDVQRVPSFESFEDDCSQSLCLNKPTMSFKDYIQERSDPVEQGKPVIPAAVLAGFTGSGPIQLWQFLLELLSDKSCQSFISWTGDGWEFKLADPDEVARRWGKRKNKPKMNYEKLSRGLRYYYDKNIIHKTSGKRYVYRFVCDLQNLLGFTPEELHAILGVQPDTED
Outline: as §1

SPDEF = target: T9, SPDEF (Homo sapiens, UniProt O95238 1-335); conditions: protein: recombinant; tags: N-terminal GST; dsDNA, one strand shown
T9 sequence: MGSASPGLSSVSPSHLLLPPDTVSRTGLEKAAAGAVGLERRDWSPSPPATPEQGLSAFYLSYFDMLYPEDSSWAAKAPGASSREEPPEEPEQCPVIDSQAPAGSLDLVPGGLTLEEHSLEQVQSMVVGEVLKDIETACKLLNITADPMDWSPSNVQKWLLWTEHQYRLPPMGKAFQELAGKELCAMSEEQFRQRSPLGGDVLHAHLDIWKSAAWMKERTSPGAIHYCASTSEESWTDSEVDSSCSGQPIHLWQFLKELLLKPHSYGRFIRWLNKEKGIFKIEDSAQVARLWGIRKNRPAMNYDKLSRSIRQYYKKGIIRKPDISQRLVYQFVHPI
Outline: as §1

ETV7 = target: T10, ETV7 (Homo sapiens, UniProt Q9Y603 1-341); conditions: protein: recombinant; tags: N-terminal GST; dsDNA, one strand shown
T10 sequence: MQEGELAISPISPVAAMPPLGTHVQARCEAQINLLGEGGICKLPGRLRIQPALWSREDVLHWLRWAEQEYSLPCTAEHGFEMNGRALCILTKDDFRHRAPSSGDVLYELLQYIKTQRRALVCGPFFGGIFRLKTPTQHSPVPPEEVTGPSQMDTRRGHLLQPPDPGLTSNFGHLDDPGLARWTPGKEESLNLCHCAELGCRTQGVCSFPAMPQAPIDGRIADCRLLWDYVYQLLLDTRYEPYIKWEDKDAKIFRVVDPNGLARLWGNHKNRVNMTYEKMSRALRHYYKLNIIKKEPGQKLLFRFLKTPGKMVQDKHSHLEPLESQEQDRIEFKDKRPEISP
Outline: as §1

ELF5 = target: T11, ELF5 (Homo sapiens, UniProt Q9UKW6-2 1-255); conditions: protein: recombinant; tags: N-terminal GST; dsDNA, one strand shown
T11 sequence: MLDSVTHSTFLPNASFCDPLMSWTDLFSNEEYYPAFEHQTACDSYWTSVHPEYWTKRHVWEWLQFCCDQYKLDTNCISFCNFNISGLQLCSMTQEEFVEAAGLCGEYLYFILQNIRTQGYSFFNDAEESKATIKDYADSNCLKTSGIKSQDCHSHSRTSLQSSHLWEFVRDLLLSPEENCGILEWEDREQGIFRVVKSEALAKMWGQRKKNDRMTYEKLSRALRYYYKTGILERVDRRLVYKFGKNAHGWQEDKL
Outline: as §1

ETV3 = target: T12, ETV3 (Homo sapiens, UniProt P41162-2 1-143); conditions: protein: recombinant; tags: N-terminal GST; dsDNA, one strand shown
T12 sequence: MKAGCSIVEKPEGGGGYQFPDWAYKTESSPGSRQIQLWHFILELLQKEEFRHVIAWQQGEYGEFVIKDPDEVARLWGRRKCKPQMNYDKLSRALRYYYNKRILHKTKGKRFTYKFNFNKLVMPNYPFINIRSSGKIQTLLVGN
Outline: as §1

ETV6 = ETV6 (Homo sapiens, UniProt P41212 1-452); conditions: protein: recombinant; tags: N-terminal GST; dsDNA, one strand shown
Chain of ETV6 (P41212 whole entry): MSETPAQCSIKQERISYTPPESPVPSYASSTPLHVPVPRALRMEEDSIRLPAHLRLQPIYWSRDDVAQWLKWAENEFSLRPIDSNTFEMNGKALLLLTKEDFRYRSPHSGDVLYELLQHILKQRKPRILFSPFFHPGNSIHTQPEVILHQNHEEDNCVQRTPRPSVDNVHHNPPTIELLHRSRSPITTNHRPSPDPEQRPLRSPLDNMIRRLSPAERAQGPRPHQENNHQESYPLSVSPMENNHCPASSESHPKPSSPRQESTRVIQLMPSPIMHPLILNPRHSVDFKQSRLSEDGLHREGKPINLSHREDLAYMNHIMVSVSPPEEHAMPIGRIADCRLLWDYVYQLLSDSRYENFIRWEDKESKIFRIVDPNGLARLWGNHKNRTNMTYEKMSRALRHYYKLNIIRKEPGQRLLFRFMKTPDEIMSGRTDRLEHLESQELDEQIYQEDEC
Outline: as §1

Which binding signal (FEV) does the source give for TTATTT here?
Its binding signal is 1.41 fold enrichment (6-mer frequency, TF over GST control).

And the binding signal (ETV5)?
Its binding signal is 1.47 fold enrichment (6-mer frequency, TF over GST control).

What about the binding signal (HSF1) of the same sequence?
The binding signal was 1.64 fold enrichment (6-mer frequency, TF over GST control).

And the binding signal (SPIC)?
The binding signal was 1.48 fold enrichment (6-mer frequency, TF over GST control).

What about the binding signal (ELF4) of the same sequence?
The binding signal was 1.32 fold enrichment (6-mer frequency, TF over GST control).

What about the binding signal (ELK4) of the same sequence?
The binding signal was 1.43 fold enrichment (6-mer frequency, TF over GST control).

What about the binding signal (ETV2) of the same sequence?
Its binding signal is 1.26 fold enrichment (6-mer frequency, TF over GST control).

And the binding signal (ELF3)?
The binding signal was 1.55 fold enrichment (6-mer frequency, TF over GST control).

What about the binding signal (CRX) of the same sequence?
Its binding signal is 2.43 fold enrichment (6-mer frequency, TF over GST control).

What about the binding signal (ETV1) of the same sequence?
The binding signal was 1.52 fold enrichment (6-mer frequency, TF over GST control).

And the binding signal (ERF)?
Its binding signal is 1.26 fold enrichment (6-mer frequency, TF over GST control).

And the binding signal (ETV3L)?
The binding signal was 1.38 fold enrichment (6-mer frequency, TF over GST control).

What about the binding signal (ETS2) of the same sequence?
Its binding signal is 1.41 fold enrichment (6-mer frequency, TF over GST control).

What about the binding signal (SPDEF) of the same sequence?
Its binding signal is 1.19 fold enrichment (6-mer frequency, TF over GST control).

And the binding signal (ETV7)?
The binding signal was 1.46 fold enrichment (6-mer frequency, TF over GST control).

What about the binding signal (ELF5) of the same sequence?
The binding signal was 1.43 fold enrichment (6-mer frequency, TF over GST control).

And the binding signal (ETV3)?
Its binding signal is 1.41 fold enrichment (6-mer frequency, TF over GST control).

What about the binding signal (ETV6) of the same sequence?
The binding signal was 1.4 fold enrichment (6-mer frequency, TF over GST control).
